{"source": "PubChem BioAssay AID2129", "about": "(The Scripps Research Institute Molecular Screening Center, 2009)", "note": "Among all 320,000 compounds or so, about 2,200 (0.69%) were called active.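 The calls were made as follows: active = inhibition above the mean of all tested compounds plus 3 SD, cutoff set per campaign (cut at about 30% in these data); inactive = the rest.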 What follows is part of a selection rich in actives, with near analogues and random picks from the rest."}
{"molecular_target": "Bcl-2-like protein 1 (Homo sapiens) (UniProt Q07817)", "sequence (Q07817 whole entry, looked up)": "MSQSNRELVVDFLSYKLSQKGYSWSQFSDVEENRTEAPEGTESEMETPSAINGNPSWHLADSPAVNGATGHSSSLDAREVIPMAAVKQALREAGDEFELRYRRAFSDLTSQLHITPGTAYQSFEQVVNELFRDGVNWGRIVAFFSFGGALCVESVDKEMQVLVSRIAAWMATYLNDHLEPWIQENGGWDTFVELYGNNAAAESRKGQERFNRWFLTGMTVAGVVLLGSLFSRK", "assay": "inhibitors of human Bcl-xL, primary screen, biochemical, fluorescence polarization, HTS (AID 2129);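 also: 0% = DMSO wells and 100% = unlabeled Bim-BH3 peptide competitor; inhibitors lower millipolarization by displacing the labeled peptide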", "settings": "GST-Bcl-xL / FITC-Bim BH3 peptide fluorescence polarization; at 10.9 µM; hits give high values"}
{"smiles": "CC(=O)C1(C)N(O)C(C)(C)C(c2cccs2)=[N+]1[O-]", "note": "(centres undefined)", "inhibition": "6.8% (inactive)"}
{"smiles": "CCCCC1S/C(=N/N=C/c2cccs2)NC1=O", "note": "(centres undefined)", "inhibition": "8.02% (inactive)"}
{"smiles": "Cc1cc(N2CCN(S(=O)(=O)c3ccc(C)c(C)c3)CC2)c2ccccc2n1", "inhibition": "1.43% (inactive)"}
{"smiles": "N#C/C(=C(/O)COC(=O)COc1ccc(Cl)cc1)c1nc2ccccc2[nH]1", "inhibition": "-9.4% (inactive)"}
{"smiles": "CC(C)(CSc1nncn1/N=C/c1ccco1)NS(=O)(=O)c1ccc(Cl)cc1", "inhibition": "4.42% (inactive)"}
{"smiles": "CN(CC(=O)Nc1ccc(Cl)c(C(F)(F)F)c1)C(=O)CCC(=O)c1ccccc1", "inhibition": "45.3% (active)"}
{"smiles": "COc1cc(C(=O)NCc2ccc3c(c2)cc(C)n3C)cc(OC)c1OC", "inhibition": "33.2% (active)"}
{"smiles": "COc1ccc(C(=O)N(CCN2CCOCC2)CC(=O)NC2CCCC2)cc1OC", "inhibition": "-2.67% (inactive)"}
{"smiles": "CCc1cccc(C)c1N1C(=O)CN(Cc2ccccc2)C1=S", "inhibition": "-7.16% (inactive)"}
{"smiles": "CCOC(=O)c1c(NC(=O)/C=C/c2ccco2)sc(C)c1C", "inhibition": "0.59% (inactive)"}
{"smiles": "Cc1ccc(S(=O)(=O)CC(=O)NC(C)c2ccccc2)cc1", "note": "(centres undefined)", "inhibition": "-0.31% (inactive)"}
{"smiles": "CC(OC(=O)C1CC(=O)N(Cc2ccccc2)C1)C(=O)Nc1ccccc1[N+](=O)[O-]", "note": "(centres undefined)", "inhibition": "5.02% (inactive)"}
{"smiles": "Cc1ccc(S(=O)(=O)N(C)C)cc1NC(=O)c1n[nH]c(=O)c2ccccc12", "inhibition": "-2.28% (inactive)"}
{"smiles": "Cc1ccc(CS(=O)(=O)CCC(=O)NCc2ccc(F)cc2)cc1", "inhibition": "-0.6% (inactive)"}
{"smiles": "COc1ccc(C(=O)N2CCCC(C(=O)c3ccccc3OC)C2)cc1OC", "note": "(centres undefined)", "inhibition": "2.42% (inactive)"}
{"smiles": "Cc1cccn2c(=O)c3cc(C(=O)NCC4CCCO4)c(=N)n(Cc4ccc(F)cc4)c3nc12", "note": "(centres undefined)", "inhibition": "0.48% (inactive)"}
{"smiles": "O=C(COc1cccc(Cl)c1)NCc1ccccc1", "inhibition": "3.14% (inactive)"}
{"smiles": "COc1ccc2cc(C(=O)C3CCCN(C(=O)c4sc(C)nc4C)C3)ccc2c1", "note": "(centres undefined)", "inhibition": "3% (inactive)"}
{"smiles": "COc1ccc(CCNC(=O)COC(=O)c2cc(=O)c3ccccc3o2)cc1", "inhibition": "-7.08% (inactive)"}
{"smiles": "COC(=O)/C=C(\\Oc1ccccc1)C1(O)CCCCC1", "inhibition": "1.07% (inactive)"}
{"smiles": "Cc1ccc(C)c(NC(=S)NNC(=S)Nc2ccc(C(C)C)cc2)c1", "inhibition": "18% (inactive)"}
{"smiles": "COc1ccc(C(=O)NCCNc2ccc([N+](=O)[O-])cn2)cc1", "inhibition": "-0.8% (inactive)"}
{"smiles": "Cc1c(-c2ccccc2)cn2c1-c1ccc(C)n1CC2", "inhibition": "31.6% (active)"}
{"smiles": "CCOC(=O)N1CCN(Cc2nnc(-c3ccccc3Cl)o2)CC1", "inhibition": "-2.11% (inactive)"}
{"smiles": "Cc1ccc2nc(SCC(=O)N3CC(C)OC(C)C3)nc(=O)n2c1", "note": "(centres undefined)", "inhibition": "5.27% (inactive)"}
{"smiles": "COC(=O)c1sc(NC(=S)NC(=O)c2ccc(C)cc2)nc1C", "inhibition": "90.6% (active)"}
{"smiles": "Cc1nn(-c2ccc([N+](=O)[O-])cc2)c(N)c1-c1ccccc1", "inhibition": "-20.3% (inactive)"}
{"smiles": "CC(C)N(C(=O)COC(=O)c1ccccc1C(=O)N1CCN(c2ccc(F)cc2)CC1)C(C)C", "inhibition": "10.7% (inactive)"}
{"smiles": "COC(=O)C1CCN(C(=O)c2cc(=O)[nH]c3ccccc23)CC1", "inhibition": "1.35% (inactive)"}
